# Results as given in PubChem BioAssay (NCATS).
# Records with an inconclusive call do not appear. A call without a number means that no potency is given here. A number with no mark means an inactive call. Activity calls are given as the source filed them. Calls come from the whole dose curve; as a rule, active = well fitted inhibition curve with a large enough effect; inconclusive = small, poorly fitted or top-dose-only effect; inactive = flat fitted curve, though single readings scatter.
# Experiment: P-glycoprotein substrates identified in KB-8-5-11 adenocarcinoma cell line, qHTS therapeutic library screen (AID 1346987); note: nearly all actives have a fitted effect of over 65% in size; for activity change, negative = cytotoxicity: series mostly up to about 44 µM
# Summary of the method: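 Compounds are pinned in dose-response onto KB-8-5-11 cells (500 cells/well, colchicine-free medium) and left 72 h at 37 degree C. CellTiter-Glo luminescence then yields AC50 values.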
# Potency is the fitted concentration of half-maximal effect.
SMILES,Potency,"activity change, negative = cytotoxicity"
COc1cc(N)c(Cl)cc1C(=O)NC[C@@H]1CCN2CCC[C@@H]12,inactive,
C/C1=C\C[C@]2(C)C(=O)C(O)=C([C@H](C)CO)[C@H]2C/C=C(\C)[C@@H](O)CC/C(C)=C/CC1,inactive,
Fc1ccc2nc(CCC#Cc3ccccn3)cn2c1,inactive,
COc1ncc2cc(C(=O)Nc3cc(C(=O)NCc4cccc(Cl)c4)ccc3Cl)c(=O)[nH]c2n1,5.8 µM (active),
CCCC1(c2ccccc2)NC(=O)N(CC(=O)N(C)Cc2c(F)cccc2Cl)C1=O (configuration not stated),inactive,
O=[N+]([O-])c1cccc2[nH]c(CNc3nc(N4CCOCC4)nc4c3ncn4-c3ccsc3)nc12,0.103 µM (active),
Nc1nc2c(ncn2[C@@H]2O[C@H](CO)[C@@H](O)[C@H]2O)c(=O)[nH]1,inactive,
CC1(C)CC[C@]2(CO[C@@H]3O[C@H](CO)[C@@H](O)[C@H](O)[C@H]3O)[C@@H](O)C[C@]3(C)C(=CCC4[C@@]5(C)CC[C@H](O[C@@H]6O[C@H](CO[C@@H]7O[C@H](CO[C@@H]8OC[C@@H](O)[C@H](O)[C@H]8O)[C@@H](O)[C@H](O)[C@H]7O)[C@@H](O)[C@H](O)[C@H]6O)C(C)(C)C5CC[C@]43C)[C@@H]2C1 (some centres not stated),,1.76% [at 9.29 µM]
Cc1cc(C)cc(C(=O)NOCCCCCC(=O)NO)c1,1.3 µM (active),
COc1ccc([C@@]2(O)c3c(ccc(CC=C(C)C)c3O)NC(=O)[C@@H]2OC)cc1,inactive,
C=C1CCCC2(C)CC3(OC)OC(=O)C(C)=C3CC12 (configuration not stated),inactive,
CC1CC(O)C2(OC1=O)OC1C(O)C3C4CCC5CC(OC6OC(CO)C(O)C(O)C6OC6OC(C)C(O)C(O)C6O)CCC5(C)C4CCC3(C)C1C2C (configuration not stated),inactive,
